Results filed as inconclusive are left out. The source made the active and inactive calls. Calls come from the whole dose curve; as a rule, active = well fitted inhibition curve with a large enough effect; inconclusive = small, poorly fitted or top-dose-only effect; inactive = flat fitted curve, though single readings scatter.
Tests used:
Test in all cases: qHTS profiling for inhibitors of Plasmodium falciparum proliferation (AID 504749); note: nearly all actives have a fitted effect of over 60% in size
Settings in all cases: P. falciparum in erythrocytes, SYBR Green DNA, 72 h; series mostly up to 28.7 µM
[1] = system: CP201
How it was run: (§1)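 SYBR Green fluorescence of parasite DNA, read after lysis and overnight dark incubation, measured growth over 72 h in erythrocyte culture at 0.3% parasitemia and 2.5% hematocrit. Data normalised to DMSO and 0.29 uM artemisinin, with plate-drift correction.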

[2] = system: CP203
How it was run: as §1

[3] = system: CP211
How it was run: as §1

[4] = system: CP215
How it was run: as §1

[5] = system: CP217
How it was run: as §1

[6] = system: CP237
How it was run: as §1

[7] = system: CP238
How it was run: as §1

[8] = system: CP250
How it was run: as §1

[9] = system: CP252
How it was run: as §1

[10] = system: CP256
How it was run: as §1

[11] = system: CP260
How it was run: as §1

[12] = system: CP262
How it was run: as §1

[13] = system: CP265
How it was run: as §1

[14] = system: CP266
How it was run: as §1

[15] = system: CP268
How it was run: as §1

[16] = system: CP269
How it was run: as §1

[17] = system: CP286
How it was run: as §1

[18] = system: CP291
How it was run: as §1

[19] = system: CP297
How it was run: as §1

[20] = system: CP247
How it was run: as §1

Measured: Potency
Potency is the fitted concentration of half-maximal effect.

NC(=O)C1c2ccccc2CCc2ccccc21
not listed: [20]
inactive: all other assays above

CCOC(=S)SSC(=S)OCC
not listed: [20]
inactive: all other assays above

CCN(CC)CCCC(C)Nc1cc(/C=C/c2ccccc2Cl)nc2cc(Cl)ccc12 (stereo not given)
active: [1] 4.78 µM | [2] 10.7 µM | [3] 15.1 µM | [4] 13.5 µM | [5] 3.16 µM | [6] 1.78 µM | [7] 4.47 µM | [20] 3.55 µM | [8] 1.26 µM | [10] 3.55 µM | [11] 2 µM | [13] 2.82 µM | [15] 4.26 µM | [16] 3.38 µM | [17] 1.12 µM | [18] 2.13 µM | [19] 7.57 µM

CN1C(C(=O)Nc2ccccn2)C(=O)c2sc(Cl)cc2S1(=O)=O (stereo not given)
not listed: [6] | [18]
inactive: all other assays above

CC(C)(C)CC(C)(C)c1ccc(OCCO)cc1
not listed: [10]
inactive: all other assays above

CCc1ncnc2cc(OC)c(OC)cc12
not listed: [11]
inactive: all other assays above

CC(=O)NCCCS(=O)(=O)O
not listed: [11]
inactive: all other assays above

Cc1cc(-c2ccc(N=Nc3ccc4c(S(=O)(=O)O)cc(S(=O)(=O)O)c(N)c4c3O)c(C)c2)ccc1N=Nc1ccc2c(S(=O)(=O)O)cc(S(=O)(=O)O)c(N)c2c1O
not listed: [11]
inactive: all other assays above

N=C(N)c1ccc(/C=C/c2ccc(C(=N)N)cc2O)cc1
active: [1] 12 µM | [2] 15.1 µM | [4] 5.36 µM | [5] 11.2 µM | [6] 5.01 µM | [7] 10 µM | [20] 10 µM | [8] 11.2 µM | [9] 15.8 µM | [10] 0.447 µM | [11] 11.2 µM | [12] 1.35 µM | [13] 11.2 µM | [15] 9.53 µM | [16] 6.75 µM | [17] 4.47 µM | [18] 6.75 µM | [19] 5.36 µM

C[C@H](N)C(=O)N[C@@H](C)P(=O)(O)O
not listed: [4] | [11]
inactive: all other assays above

O=C(O)CC/C=C\CC[C@@H]1[C@@H](N2CCCCC2)[C@@H](O)C[C@@H]1OCc1ccc(-c2ccccc2)cc1
not listed: [6] | [14]
inactive: all other assays above

O=C(CCCN1CCN2CCCC2C1)c1ccc(F)cc1 (stereo not given)
active: [6] 10 µM
not listed: [3] | [7] | [10] | [11] | [13] | [19]
inactive: all other assays above

CN(C)C(=O)CCSC(SCCC(=O)O)c1cccc(/C=C/c2ccc3ccc(Cl)cc3n2)c1 (stereo not given)
not listed: [5] | [6] | [7] | [9] | [11] | [17] | [19] | [20]
inactive: all other assays above

O=C(O[C@H]1CN2CCC1CC2)N1CCc2ccccc2[C@@H]1c1ccccc1
not listed: [3] | [4] | [6] | [10] | [16] | [20]
inactive: all other assays above

CC(=O)Nc1ccc(NC(=S)NC(=O)c2ccc(C(C)(C)C)cc2)cc1
not listed: [6] | [11] | [13] | [17]
inactive: all other assays above

C[C@@](Cc1ccc(O)c(O)c1)(NN)C(=O)O
not listed: [6] | [11]
inactive: all other assays above

O=C(OCc1ccccc1)c1cccnc1
not listed: [4] | [10] | [11] | [17]
inactive: all other assays above

Cc1ncc(C[n+]2csc(CCO)c2C)c(N)n1
not listed: [4] | [10]
inactive: all other assays above

[O-][N+](=Nc1ccccc1)c1ccccc1
not listed: [2]
inactive: all other assays above

O=C(OC1C[C@@H]2CC3C[C@H](C1)N2CC3=O)c1c[nH]c2ccccc12 (stereo not given in full)
not listed: [3]
inactive: all other assays above

NC(N)=NCC1COc2ccccc2O1 (stereo not given)
inactive: [1] | [2] | [5] | [6] | [7] | [8] | [9] | [13] | [18]

Cn1c(O)c(N=NC(N)=S)c2ccccc21
active: [6] 11.2 µM | [20] 8.91 µM
inactive: [1] | [2] | [3] | [14] | [15] | [16] | [19]

O=P(O)(O)OP(=O)(O)O
not listed: [5] | [7] | [9] | [13]
inactive: all other assays above

CCC(=O)c1ccc2c(c1)N(CCCN1CCN(CCO)CC1)c1ccccc1S2
active: [1] 15.1 µM | [2] 15.1 µM | [3] 13.5 µM | [5] 8.91 µM | [6] 7.94 µM | [8] 8.91 µM | [9] 11.2 µM | [10] 7.08 µM | [11] 10 µM | [12] 6.75 µM | [13] 8.91 µM | [15] 12 µM | [16] 9.53 µM | [17] 4.47 µM | [18] 15.1 µM

COc1ccc(C(=O)c2ccc(C)cc2)c(O)c1
not listed: [3]
inactive: all other assays above

Cc1cc(C(=O)NCCc2ccc(S(=O)(=O)NC(=O)NN3CCCCCC3)cc2)no1
not listed: [3] | [19]
inactive: all other assays above

COC(=O)[C@@H](N)CS
not listed: [4]
inactive: all other assays above

O.O.O.O.O.O.O.O=S(=O)([O-])[O-].[Co+2]
active: [1] 7.57 µM | [2] 6.75 µM | [3] 9.53 µM | [5] 11.2 µM | [7] 7.94 µM | [20] 11.2 µM | [8] 11.2 µM | [9] 11.2 µM | [10] 8.91 µM | [11] 10 µM | [13] 11.2 µM | [16] 7.57 µM | [17] 10 µM | [18] 9.53 µM

COc1cc(C)c(/C=C/C(C)=C/C=C/C(C)=C/C(=O)O)c(C)c1C
not listed: [4] | [19]
inactive: all other assays above

CCCc1nc(C(C)(C)O)c(C(=O)OCc2oc(=O)oc2C)n1Cc1ccc(-c2ccccc2-c2nn[nH]n2)cc1
not listed: [4]
inactive: all other assays above

Source: PubChem BioAssay (NCATS)
